Values joined by “and” are separate entries in the source; they are usually repeats but may differ in a detail not shown here. Identical values can stand only once. In all, about 16,000 compounds went through this assay and about 5,800 (36%) were called active. Not shown: some 23% with an inconclusive outcome. The list shows a part of the results. Values without a mark were called inactive. The call rests on the fitted dose curve; in most records, active means well fitted curve in the direction sought with a large enough effect; inconclusive means small, poorly fitted or top-dose-only effect, or effect the other way; inactive means no such curve, though single readings can be large or run the other way.
The compounds below were run against Cytochrome P450 2C19 (Homo sapiens) (UniProt P33261) (assay: Cytochrome panel assay with activity outcomes). Details: recombinant CYP, pro-luciferin dealkylation, luminescence, p450-cyp2c19; series mostly up to 57.1 µM.
On the % scale 0 is the no-effect control and ±100 the full control effect.

Chain of Cytochrome P450 2C19 (Homo sapiens) (P33261 whole entry, looked up): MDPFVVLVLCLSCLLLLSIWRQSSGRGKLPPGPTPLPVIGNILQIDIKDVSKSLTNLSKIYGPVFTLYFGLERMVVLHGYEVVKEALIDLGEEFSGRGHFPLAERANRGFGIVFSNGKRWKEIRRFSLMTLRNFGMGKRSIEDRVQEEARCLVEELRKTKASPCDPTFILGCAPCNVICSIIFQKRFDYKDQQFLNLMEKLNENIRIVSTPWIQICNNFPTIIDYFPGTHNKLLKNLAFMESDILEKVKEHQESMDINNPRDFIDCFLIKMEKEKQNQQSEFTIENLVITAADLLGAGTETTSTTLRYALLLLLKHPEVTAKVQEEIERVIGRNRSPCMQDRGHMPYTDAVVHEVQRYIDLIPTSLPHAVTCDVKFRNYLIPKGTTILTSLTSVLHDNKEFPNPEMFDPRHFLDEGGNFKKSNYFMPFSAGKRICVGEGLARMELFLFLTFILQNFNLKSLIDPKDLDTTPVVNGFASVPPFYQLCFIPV

Compound	AC50	activity, negative = inhibition
Cc1cc(C)cc(C(=O)N(C)[C@H](Cc2ccc(-c3ccccc3)cc2)C(=O)N[C@@H](Cc2c[nH]c3ccccc23)C(=O)O)c1	10 µM (active)	–
CC1CCCCN1c1nc(-c2ccncc2)nc2ccccc12 (centres undefined)	0.355 µM (active)	–
c1csc(CNc2ncncc2-c2ccc3c(c2)OCO3)c1	0.794 µM (active)	–
Cc1cc(Cl)nc2ccc(Cc3ccc4nc(Cl)cc(C)c4c3)cc12	0.501 µM (active)	–
Cc1cccc(C)c1NC(=O)C(NC=O)c1ccccc1Cl (centres undefined)	7.94 µM (active)	–
CCOC(=O)C1=C(COc2ccc(F)cc2Cl)NC(=O)NC1c1cc(C)ccc1C (centres undefined)	7.08 µM (active)	–
CCN(CC)CC[n+]1ccc2c(C)c3[nH]c4ccccc4c3c(C)c2c1	–	2.93% [at 11.4 µM]
CC(C(=O)NCc1ccc2c(c1)OCO2)N1c2cccc3cccc(c23)S1(=O)=O (centres undefined)	0.794 µM (active)	–
OC[C@H]1O[C@H](n2cnc3c(NC4CCCC4)nc(Cl)nc32)[C@@H](O)[C@@H]1O	inactive	–
CO[C@H]1COC(=O)[C@@H](CCSC)NC(=O)C/C=C\[C@@H](C)[C@H](OC)COC(=O)[C@@H](OCc2ccccc2)/C=C\[C@@H]1C	–	-26% [at 11.4 µM]
O=C(CCCCn1c(=S)[nH]c2ccsc2c1=O)NCc1ccco1	14.1 µM (active)	–
COc1cccc(/C(O)=C2/C(=O)C(=O)N(c3cc(C)on3)C2c2cccs2)c1 (centres undefined)	inactive	–
CCOc1cc(C#N)c(NC(=O)c2cccnc2)cc1OCC	inactive	–
Nc1ncnc2c1ncn2C[C@@H](O)C(=O)O	–	-17.6% [at 11.4 µM]
CC(=O)Nc1ccc(-c2cc(C(=O)O)c3cc4ccccc4cc3n2)cc1	–	9.44% [at 11.4 µM]
CCC(=S)/C=C1\Sc2ccccc2N1CCCS(=O)(=O)O	inactive	–
CC1(C)CC(=O)C2=C(C1)Oc1nc3ccccc3cc1C2C(C#N)C#N (centres undefined)	inactive	–
Nc1ccc2c3c(cccc13)C(=O)NC2=O	inactive	–
O=C(Nc1ccnc(-c2cccnc2)n1)c1cccc(Cl)c1Cl	2.82 µM (active)	–
O=c1[nH]ncn2cccc12	inactive	–
CCOCC(=O)Nc1c(C(=O)Nc2ccccc2OC)oc2ccccc12	inactive	–
CCOc1ccccc1NC(=O)CN1CCC(NC(=O)c2ccccc2)CC1	1 µM (active)	–

Compound	AC50	activity, negative = inhibition
CC1(C)CC2(CC(c3cccs3)c3cc(Cl)c(O)cc3O2)NC(=S)N1 (centres undefined)	2.82 µM (active)	–
O=C(CSc1nnc(CNc2ccc(F)cc2)o1)OC1CCCCC1	11.2 µM (active)	–
CC(C)Oc1ccc(N2CC(C(=O)OCC(=O)NCc3ccccc3)CC2=O)cc1 (centres undefined)	15.8 µM (active)	–
CCOc1ccccc1OCCOc1ccc(F)cc1	4.47 µM (active)	–
C/C(=N\N1CCN(C2c3ccccc3-c3ccccc32)CC1)c1cccnc1	4.47 µM (active)	–
CC(C)[C@H](N)c1nnc(SCc2ccc(Cl)cc2)o1	0.178 µM (active)	–
CCC(C)N1C(=O)S/C(=C/c2ccc(Sc3nc4ccccc4[nH]3)o2)C1=O (centres undefined)	1.12 µM (active)	–
O=C(CCCc1ccccc1)N1CCN(c2ccc([N+](=O)[O-])cc2)CC1	8.91 µM (active)	–
CCN(C(=O)CSc1nc2cc(C(=O)OC)ccc2c(=O)n1Cc1ccco1)c1cccc(C)c1	1.41 µM (active)	–
NC(N)=NNC(=O)C(=O)O	–	28.3% [at 11.4 µM]
CCN(CC)CCNC(=O)c1cc(Br)c(N)cc1OC	inactive	–
CCCCc1[nH]c(=O)c(C#N)c2c1CCCC2	inactive	–
CCOC(=O)c1[nH]c(C(=O)O)c(CCC(=O)OC)c1C	inactive	–
C/C(CCN1CCc2nc(-c3ccccc3)c(-c3ccccc3)cc2C1)=N\O[C@@H](C)c1cn([C@H](CO)Cc2ccccc2)nn1	–	-17.8% [at 11.4 µM] and -16.4% [at 11.4 µM]
CC(C)[C@H](CO)Nc1nc(Nc2ccc(C(=O)O)c(Cl)c2)c2ncn(C(C)C)c2n1	inactive	–
COc1ccc(Cc2nnc(NC(=O)c3ccc(Cl)c([N+](=O)[O-])c3)s2)cc1	inactive	–
CCOC(=O)CSC1=C(C#N)C(c2sccc2C)C(C(C)=O)=C(C)N1 (centres undefined)	1.78 µM (active)	–
NC(=O)CNCCC(c1ccccc1)c1ccccc1	inactive	–
OC[C@@H]1O[C@H](O)[C@@H](Cl)[C@H](O)[C@@H]1O	inactive	–
CC(C)Oc1ccc2c(=O)c3cc(C(=O)O)ccc3oc2c1	inactive	–
CCn1c(=O)c2[nH]c(-c3ccccc3)nc2n(CC)c1=O	inactive	–
O=C(c1cnc(N2CCN(c3ncccn3)CC2)c2ccccc12)N1CCN(c2ncccn2)CC1	10 µM (active)	–

Compound	AC50	activity, negative = inhibition
O=C(NC(N1CCCC1)C(Cl)(Cl)Cl)c1ccccc1 (centres undefined)	7.94 µM (active)	–
CC(=O)CSc1nnc(Cc2ccc([N+](=O)[O-])cc2)o1	7.08 µM (active)	–
COc1cc2ccccc2cc1C(=O)Nc1ccc(S(=O)(=O)Nc2cc(C)on2)cc1	inactive	–
Cc1ccc(C(=O)N2CCN(c3ccc(C(F)(F)F)cn3)CC2)cc1	25.1 µM (active)	–
CCOC(=O)c1nc2sc(C)c(C)c2c(=O)[nH]1	10 µM (active)	–
Fc1ccc(C2=Nn3c(Cc4ccccc4F)nnc3SC2)cc1	3.98 µM (active)	–
Cc1cc(OCc2nc(N)nc(N)c2-c2ccc(Cl)c(Cl)c2)ccc1[N+](=O)[O-]	3.16 µM (active)	–
CC#CCOC(=O)c1c(C)nc2sc3c(c2c1N)CC[C@@H](O)C3	25.1 µM (active)	–
COc1ccc2nc(NCN3C(=O)c4ccccc4C3=O)sc2c1	2.51 µM (active)	–
Cc1ccc(-n2c(O)cnc2Nc2nc(C)cc(C)n2)cc1	inactive	–
c1ccc(C(CCN2CC3CCC(CC3)C2)c2ccccc2)cc1	–	21% [at 11.4 µM]
Cc1ccccc1NC1=C(C(=O)c2ccccc2)N(C)S(=O)(=O)c2ccccc21	8.91 µM (active)	–
Cc1ccc(Cl)c(Nc2ccccc2C(=O)O)c1Cl	inactive	–
CC1CCN(C(=S)c2ccc(O)cc2)CC1	3.55 µM (active)	–
CC(C)Nc1nc(Oc2ccc(Cl)cc2)cc(C(F)(F)F)n1	10 µM (active)	–
Nc1nc(SCc2ccccc2Cl)cc(C(=O)O)n1	–	35% [at 11.4 µM]
COCCn1c(=O)c(C)nc2cnc(N3CCN(C)CC3)nc21	inactive	–
CCCC[C@]1(C2CCCC2)Cc2cc(OCC(=O)O)c(Cl)c(Cl)c2C1=O	inactive	–
O=S(Cc1ccc(Br)cc1)Cc1nnc(SCc2ccc(Cl)cc2)n1-c1ccccc1 (centres undefined)	10 µM (active)	–
O=c1ccnc(SCc2ccc(Cl)cc2)[nH]1	–	-32.7% [at 11.4 µM]
